# “And” between values parts separate entries of the source, which are not always exact repeats. Equal entries are not always repeated. Results filed as inconclusive are left out. Entries that show only a call come without a potency. More than one record can exist for a structure, and the calls need not agree. The source made the active and inactive calls. Calls come from the whole dose curve; as a rule, active = well fitted cell-killing curve with a large enough effect in the repeat runs; inconclusive = weak or mixed curves, or effect the other way; inactive = no such curve, though single readings can be large or run the other way.
# Assay: qHTS assay to identify small molecule antagonists of the vitamin D receptor (VDR) signaling pathway - cell viability counter screen (AID 743225); note: nearly all actives have a fitted effect of over 50% in size
# Conditions: VDR-bla HEK293T viability, CellTiter-Glo luminescence, 16 h; series mostly up to 61 µM
# Excerpt: U.S. Tox21 Program National Center for Advancing Translational Sciences [NCATS] NIH Chemical Genomics Center [NCGC] U.S. Environmental Protection Agency [EPA] National Institutes of Environmental Health Sciences [NIEHS] National Toxicology Program [NTP] U.S. Food and Drug Administration [FDA] Tox21 Assay Overview: The vitamin D receptor (VDR), a member of nuclear hormone receptor superfamily, plays a critical role in calcium homeostasis and bone metabolism. It is also involved in cell differentiation and growth, and thrombogenicity. To identify the compounds that inhibit VDR signaling, the VDR-UAS-bla HEK 293T cell line (Invitrogen, Carlsbad, CA, USA) containing a beta-lactamase reporter gene under the control of an upstream activator sequence (UAS) was used to screen the Tox21 10K compound library. The cytotoxicity of the Tox21 compound library against the VDR-bla cell line was tested in parallel by measuring the cell viability using CellTiter-Glo assay (Promega, Madison, WI) in the same wells.
# Tox21 Assay Protocol Summary: VDR-bla cells were dispensed at 2,000 cells/5 uL of assay medium per well into black wall/clear-bottom 1536-well plates using a Multidrop Combi (Thermo Fisher Scientific, Waltham, MA) dispenser. After the assay plates were incubated at a 37C and 5% CO2 for 4 h, 23 nL of compounds dissolved in DMSO, positive controls or DMSO only was transferred to the assay plate by a Pintool station (Kalypsys, San Diego, CA), followed by addition of 1 uL of 1-alpha, 25-Dihydroxy Vitamin D3 (3 nM, final concentration in the wells) using a Bioraptr Flying Reagent Dispenser (FRD) workstation (Beckman Coulter, Indianapolis, IN). The plates were incubated at 37C and 5% CO2 for 16 h, and then 1 uL of LiveBLAzerTM B/G FRET substrate was added using a Bioraptr FRD. The plates were incubated at room temperature for 2 h and fluorescence intensity was measured by an Envision plate reader (PerkinElmer, Shelton, CT). For cell viability readout that measures cytotoxicity, 3 ul/well of CellTiter-Glo reagent was added into the assay plates using a Bioraptr FRD. After 30 min incubation at room temperature, the luminescence intensity in the plates was measured using a ViewLux plate reader (PerkinElmer).
# Potency is the fitted concentration of half-maximal effect.
row,SMILES,Potency
1,CNC[C@H](O)[C@@H](O)[C@H](O)[C@H](O)CO,inactive
2,CC1=CC[C@H]2C[C@@H]1C2(C)C,inactive
3,C=C1C2CCC(C2)C1(C)C (stereo not given),inactive
4,CCC(=O)O,inactive
5,CS(=O)(=O)c1ccc([C@@H](O)[C@@H](CO)NC(=O)C(Cl)Cl)cc1,inactive
6,CCc1ccccc1O,inactive
7,CC1(C)CC(N=C=O)CC(C)(CN=C=O)C1 (stereo not given),inactive
8,C=C1CC[C@H](O)CC1=C/C=C1\CCC[C@]2(C)[C@@H]([C@H](C)/C=C/[C@H](C)C(C)C)CC[C@@H]12,inactive
9,OCCOCCOCCOCCO,inactive
10,Nc1cc(-c2ccncc2)c[nH]c1=O,inactive
11,CC[Si](OC(C)=O)(OC(C)=O)OC(C)=O,inactive
12,O=[N+]([O-])c1cccc(Cl)c1,inactive
13,CCCCCCCCCCCCOCC1CO1 (stereo not given),inactive
14,Clc1cc(Cl)c(Cl)cc1Cl,inactive
15,NCCc1ccc(O)c(O)c1,inactive
16,Nc1nc2ncc(CNc3ccc(C(=O)N[C@@H](CCC(=O)O)C(=O)O)cc3)nc2c(=O)[nH]1,inactive
17,NC(=O)NNc1ccccc1,inactive
18,CCCCCCC(C)(C)S,inactive
19,CCCCCCCCCCCCN,inactive and 54.9 µM (active)
20,O=C1CCCCC1,inactive

row,SMILES,Potency
1,Cc1cc(Cc2ccc(N)c(C)c2)ccc1N,inactive
2,CC1(C)O[C@@H]2C[C@H]3[C@@H]4C[C@H](F)C5=CC(=O)CC[C@]5(C)[C@H]4[C@@H](O)C[C@]3(C)[C@]2(C(=O)CO)O1,inactive
3,Cc1cc(NS(=O)(=O)c2ccc(N)cc2)no1,inactive
4,C=C(C)C(=O)OCCCCCC,inactive
5,O=[N+]([O-])c1cc(N(CCO)CCO)ccc1NCCO,inactive
6,Oc1ccc2ccccc2c1,inactive
7,CC1=C(CC(=O)O)c2cc(F)ccc2/C1=C\c1ccc(S(C)=O)cc1 (stereo not given),inactive
8,CCCCC/C=C\C/C=C\CCCCCCCC(=O)OC,inactive
9,COCC(C)O (stereo not given),inactive
10,CC(=O)Nc1ccc(C(=O)O)cc1,inactive
11,C/C=C(C)/C=C/C=C(C)C,inactive
12,Cc1ccc(C)c(C)c1,inactive
13,CC(=O)CCc1ccccc1,inactive
14,Cc1cc(O)c2c(c1)C(=O)c1cc(O)cc(O)c1C2=O,inactive
15,CCC(C)C=O (stereo not given),inactive
16,OCC1CCCO1 (stereo not given),inactive
17,O=C(Cl)c1c(Cl)c(Cl)c(C(=O)Cl)c(Cl)c1Cl,inactive
18,CS(=O)(=O)Nc1ccc([N+](=O)[O-])cc1Oc1ccccc1,inactive
19,OC[C@@H](O)[C@H](O)[C@H](O)[C@@H](O)CO,inactive
20,CCOC(=O)/C=C\C(=O)OCC,inactive

# From PubChem BioAssay (Tox21)
